# Assay outcomes deposited in PubChem BioAssay by Small Molecule Screening Facility, UW Madison.
# RMI-FANCM inh: blocks RMI1/RMI2 complex binding to FANCM MM2 peptide; Fluorescence polarization, RMI core complex with F-MM2 peptide; stronger effect = lower value; 70,000 compounds, 0.58% hits; AID 1159607; FP signal (polarization) at 33 µM; in the data active = FP signal below about 40
# The depositor's hits bear a star; ! = a repeat was not active. Only a selection was taken, and hits are over-represented in it overall.
SMILES,RMI-FANCM inh
O=C(CSc1ncnc2c1nnn2Cc1ccc(F)cc1)NCc1ccccc1Cl,62
CC1(C)O[C@H]2O[C@H](C(CC#N)OS(C)(=O)=O)[C@H](OCc3ccccc3)[C@H]2O1 (stereo not given in full),62
Oc1ccc(N=Nc2ccccc2)cc1CN1CCOCC1,58
O=[N+]([O-])c1ccc(C2N(Cc3ccccc3)CCN2Cc2ccccc2)cc1,59
Cc1cc(NC(=O)CN2CC3CC(C2)c2cccc(=O)n2C3)nc2c1c(=O)oc1ccccc12 (stereo not given),31*!
O=C(O)CCC(=O)NCCCN1CCN(c2nccc(C(F)(F)F)n2)CC1,53
COc1ccc2c(c1)sc(=NC(=O)c1ccc3c(c1)CCCC3)n2C,60
N#C/C(=C\c1ccc(C#N)cc1)c1nc2ccccc2s1,71
COc1ccc2nc(-c3ccc(Cl)c(NC(=O)c4ccccc4C)c3)cn2n1,33*
Cc1nc(-n2nc(-c3ccco3)cc2NC(=O)Cc2ccc(F)cc2)[nH]c(=O)c1C,61
O=[N+]([O-])c1cnc(Sc2ccc(C(F)(F)F)cn2)s1,58
CC(C)c1cc(C(=O)N/N=C\C=C\c2ccccc2)n[nH]1,57
CC(=O)Nc1cccc(C2=CC(c3cccc(Br)c3)n3ncnc3N2)c1 (stereo not given),5*
CN1CCc2c(sc3nc(NC(=O)c4ccc(OC(F)(F)F)cc4)sc(=O)c23)C1,60
COc1ccc(C(CC(=O)NCc2ccccc2)Sc2n[nH]c(-c3ccc(F)cc3)n2)cc1 (stereo not given),119
CCCc1noc(C)c1C(=O)O,-5*
O=C(Nc1nccs1)c1ccc(N2CCCCS2(=O)=O)cc1,54
COc1ccc(CCNc2cc(C)c(C#N)c3nc4ccccc4n23)cc1OC,52
O=c1/c(=C\c2ccc(Cl)cc2)sc2nc(-c3ccc(Cl)cc3)nn12,59
O=C(Cn1cc(Cl)c(=O)c(Cl)c1)N/N=C\c1ccc([N+](=O)[O-])s1,52
CCNc1[nH]c(=S)nc2sc3c(c12)CCN(C)C3,-15*
Cc1nnc(NC(=O)CSc2ccc(-c3sc(-c4cccnc4)nc3C)nn2)s1,59
Cc1ccc(N=C2C=C(Cl)C(=O)C(Cl)=C2)cc1,54
Cc1c(C(=O)O)sc2nc(SC3CCOC3=O)[nH]c(=O)c12 (stereo not given),59
NC(=O)N1c2ccccc2CC(=O)c2ccccc21,-8*!
SMILES,RMI-FANCM inh
Cc1cc(NC(=O)CCN2C(=O)/C(=C3\SC(=S)N(CCC(=O)Nc4cc(C)on4)C3=O)SC2=S)no1,21*
COc1cccc(N2CCN(C(=O)Cn3cnc4c([nH]c5ccccc54)c3=O)CC2)c1,61
CCCCOc1ccccc1NC(=O)CC1Sc2ccc(C(F)(F)F)cc2NC1=O (stereo not given),60
Cn1c(-c2c(N)n(Cc3ccco3)c3nc4ccccc4nc23)nc2ccccc21,30
Oc1ccc(Cl)cc1C=Nc1cccc(C(F)(F)F)c1,50
Cc1cc(=O)oc2c(O)c(O)ccc12,66
Cc1ccc(C)c(OCCCC(C)(C)C(=O)O)c1,12*!
CCOC(=O)/C(C#N)=C/c1ccc(OC)s1,55
O=C(Nc1ccc2c(c1)OCCO2)c1cccc2c3c([nH]c12)CCCC3,55
O=c1cccnn1CCNS(=O)(=O)c1cc(Cl)c(Cl)cc1Cl,63
O=C(Nc1nc(-c2ccc(Br)s2)cs1)c1ccc2ncsc2c1,26*
C1=CC2C(C1)C1CC(Oc3ccccc3)C2C1 (stereo not given),57
Cc1ccc(OS(=O)(=O)c2ccc([N+](=O)[O-])cc2)cc1,65
Cn1ccc(C(=O)Nc2ccc(-c3nc4ccccc4s3)c(O)c2)n1,90
CN1CCN(C(c2ccccc2)c2ccccc2)CC1,69
O=C(Nc1ccc(Cl)cc1)c1ccc(S(=O)(=O)N2CCOCC2)o1,56
CCO/C(C)=N\OC(=O)Nc1ccc(OC(F)(F)F)cc1,53
CCN(CC)CCN(C(=O)c1ccc(S(=O)(=O)N(CC)c2ccccc2)cc1)c1nc2ccc(C)cc2s1,101
CCOC(=O)c1c(C)oc2c(F)c(F)c(F)c(F)c12,62
O=C(NCCOc1ccc2nnc(-c3ccccc3)n2n1)Nc1cc(Cl)ccc1Cl,72
COc1ccc(/C=N\N=C(\NC(=O)Nc2ccccc2)SCc2ccc(F)cc2)cc1,61
O=C(O)c1nccnc1C(=O)Nc1cc(C(F)(F)F)ccc1N1CCCC1,53
Cc1[nH]n(C)c(=O)c1N=Nc1ccc2c(c1)COCO2,49
COc1ccccc1OCC(O)CNC(C)(C)C (stereo not given),71
N#Cc1ccc(S(=O)(=O)Oc2ccccc2)cc1,60
SMILES,RMI-FANCM inh
O=C(NC(=O)c1csc([N+](=O)[O-])c1)NN1CCOCC1,56
Cc1ccc2occ(C=O)c(=O)c2c1,17*
Cc1ccc(S(=O)(=O)N2CCc3ccc(NC(=O)CC(C)(C)C)cc3C2)cc1,73
COc1cccc2cc(C(=O)Nc3cc(C)nn3-c3nc4ccccc4s3)oc12,63
Cc1ccc(C(=O)Nc2ccc(C(=O)NCCNC(=O)COc3ccccc3)cc2)cc1,120
CCn1nc(C(=O)Nc2cccc(C(C)=O)c2)cc1C,62
Cc1cc2cc(CNC(=O)c3ccccc3Cl)ccc2n1C,30*
CCOC(=O)CCC(=O)NCc1ccc2[nH]c3c(c2c1)CCCC3,55
COc1ccc(-c2cc3nc(C)cc(C)n3n2)cc1OC,64
O=C(O)c1cccc2cccc(-c3cccc4cccc(C(=O)O)c34)c12,53
COc1ccc(OCCC(=O)N/N=C\C=C\c2ccccc2)cc1,60
Cc1cccc(S(=O)(=O)NCc2ccc3c(c2)OCO3)c1,51
Cc1cc(C)c(C)c(S(=O)(=O)Nc2ccc(C(=O)N3CCCCC3)cc2)c1C,74
O=C(NCC(c1ccsc1)N1CCCCCC1)Nc1ccccc1 (stereo not given),70
Cc1cc(-c2ccccc2)nc2oc(C(=O)c3ccc(Cl)cc3)c(N)c12,54
Cc1nc(C)c(C(=O)NCCn2nc(-c3cccs3)ccc2=O)s1,54
COc1ccc(CC(=O)Nc2cc(-c3ccco3)nn2-c2nc(C)c(C)c(=O)[nH]2)cc1OC,33*
NC(=O)C1Cc2ccccc2N1C(=O)c1cccs1 (stereo not given),53
O=S(=O)(NCc1ccc(F)cc1)c1cccc2cnccc12,56
Cc1[nH]c2ccccc2c1C(c1ccco1)c1c(C)[nH]c2ccccc12,135
COc1ccc(CCN2CCC(Nc3nc4ccccc4n3Cc3ccc(F)cc3)CC2)cc1,20*!
Cc1nc(Cl)c2c3c(sc2n1)CCCC3,57
COc1ccc(OCC(=O)NCCOc2cccc(C(F)(F)F)c2)cc1,61
COc1cccc2c1C(=O)c1c(O)c3c(c(O)c1C2=O)C[C@@](O)(C(=O)CO)C[C@@H]3O[C@H]1C[C@H](N)[C@@H](O)[C@H](C)O1,-10*
CC(C)(C)NCC(O)COc1cccc2c1C[C@H](O)[C@H](O)C2 (stereo not given in full),-57*!
SMILES,RMI-FANCM inh
O=C(CSc1nc2ccccc2o1)N1CCOCC1,72
Cn1c(SCC(=O)c2ccccc2)nc2c(c1=O)SCC2,57
Cc1ccc2sc(N(CCN(C)C)C(=O)c3ccc4c(c3)OCCO4)nc2c1C,87
CCOc1ccc(-c2csc(NC(=O)C3CCCCC3)n2)cc1,71
C[C@H](NC(CCc1ccccc1)C(=O)O)C(=O)N1CCC[C@H]1C(=O)O (stereo not given in full),34*
CCOC(=O)c1ccc(N)cc1,56
